# Results taken from PubChem BioAssay (EPA / NIEHS).
# Where “and” joins values, the source holds several entries; their conditions need not be identical. Identical values can stand only once. Results filed as inconclusive are left out. Some compounds were tested as several samples or in several runs, with calls that do not always agree. Calls of active or inactive are those of the source. The calls were made as follows: active = hit-call score of the fitted dose curve at least 0.9, where 1 is the maximum; inconclusive = response in the unintended direction; inactive = score below 0.9.
# Test system: not listed separately
# Assay: TOX21_p53_BLA_p5_viability: Viability Assessment in the Tox21 HCT-116 p53 Agonism Beta-lactamase Assay, Phase 5 (AID 2283600)
# Procedure, shortened: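 Workflow: seed 4000 cells per well, wait 5 h, add compounds (DMSO, 217-fold dilution), incubate 16 h, load CCF4-AM 2 h, add CellTiter-Glo, read luminescence after 30 min.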
SMILES,outcome,AC50
C=C(C)C(N)=O,inactive,
CC/C(=C(\c1ccccc1)c1ccc(OCCN(C)C)cc1)c1ccccc1,,64.3 µM (active) [middle of 4 runs]
C[C@]12CC[C@@H]3c4ccc(O)cc4CC[C@H]3[C@@H]1CC[C@@H]2O,inactive,
COC(=O)c1ccc(C(=O)OC)cc1,inactive,
CCCCOCCOCCO,inactive,

# Molecular target: Cellular tumor antigen p53 (Homo sapiens) (UniProt P04637)
# Assay: TOX21_p53_BLA_p4_ratio: Tox21 HCT-116 p53 Agonism Beta-lactamase Assay, Ratio, Phase 4 (AID 2283601)
# Procedure, shortened: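 HCT-116 p53 beta-lactamase reporter cells (4000/well) preincubated 5 h, then compound (217-fold dilution of DMSO stock) for 16 h at 37C. CCF4-AM substrate added 2 h at room temperature; 460/530 nm emission ratio fitted upward versus DMSO.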
# Cellular tumor antigen p53 (Homo sapiens), sequence (P04637 whole entry, looked up): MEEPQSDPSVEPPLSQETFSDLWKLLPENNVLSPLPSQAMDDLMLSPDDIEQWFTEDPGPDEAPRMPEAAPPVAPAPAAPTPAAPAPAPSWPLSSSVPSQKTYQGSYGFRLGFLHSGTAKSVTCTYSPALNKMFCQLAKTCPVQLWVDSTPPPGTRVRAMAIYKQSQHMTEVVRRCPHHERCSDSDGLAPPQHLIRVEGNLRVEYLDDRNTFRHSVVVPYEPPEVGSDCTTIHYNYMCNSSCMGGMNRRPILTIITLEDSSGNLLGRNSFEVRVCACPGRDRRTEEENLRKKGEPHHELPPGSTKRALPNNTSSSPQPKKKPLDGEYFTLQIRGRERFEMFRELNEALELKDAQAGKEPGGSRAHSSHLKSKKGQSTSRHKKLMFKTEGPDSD
SMILES,outcome,AC50
COC(=O)c1ccc(C(=O)OC)cc1,inactive,
CCCCOCCOCCO,inactive,
O=C(c1ccc(OCCN2CCCCC2)cc1)c1c(-c2ccc(O)cc2)sc2cc(O)ccc12,,69.6 µM (active) and 69.3 µM (active) and 36.5 µM (active)
C#C[C@]1(O)CC[C@H]2[C@@H]3CCc4cc(O)ccc4[C@H]3CC[C@@]21C,,6.65 µM (active) and 13.5 µM (active) and 8.18 µM (active)

# Test system: not listed separately
# Assay: Tanguay_ZF_120hpf_MORT_legacy: (Legacy) Oregon State University Tanguay Lab 120 Hour Post-fertilization zebrafish Assay for Mortality (AID 2283633);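 as to AC50: fitted as increase in binary mortality versus DMSO negative control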
# Procedure, shortened: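 5D WT zebrafish, chorion removed 4 hpf; 1 embryo/well from 6 hpf; static exposure to 120 hpf, 28C, dark, sealed. Final DMSO 0.64%. Readout: binary mortality, brightfield, 24 + 120 hpf; DMSO as negative control.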
SMILES,outcome,AC50
C=C(C)C(N)=O,inactive,
CC/C(=C(\c1ccccc1)c1ccc(OCCN(C)C)cc1)c1ccccc1,inactive,31.4 µM (active)
C[C@]12CC[C@@H]3c4ccc(O)cc4CC[C@H]3[C@@H]1CC[C@@H]2O,inactive,
COC(=O)c1ccc(C(=O)OC)cc1,inactive,
CCCCOCCOCCO,inactive,
O=C(c1ccc(OCCN2CCCCC2)cc1)c1c(-c2ccc(O)cc2)sc2cc(O)ccc12,inactive,
C#C[C@]1(O)CC[C@H]2[C@@H]3CCc4cc(O)ccc4[C@H]3CC[C@@]21C,inactive,

# Test system: not listed separately
# Assay: Tanguay_ZF_120hpf_YSE_legacy: (Legacy) Oregon State University Tanguay Lab 120 Hour Post-fertilization zebrafish Assay for Yolk Sac Edema (AID 2283634);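 as to AC50: actives raise the incidence of yolk sac edema above the DMSO baseline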
# Procedure, shortened: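 Dechorionate (pronase, 4 hpf) → place one 6 hpf embryo per well → static compound exposure, sealed and foil-covered, 28C, to 120 hpf → record yolk sac edema as present or absent. Final DMSO 0.64%.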
SMILES,outcome,AC50
C=C(C)C(N)=O,inactive,
CC/C(=C(\c1ccccc1)c1ccc(OCCN(C)C)cc1)c1ccccc1,inactive,
C[C@]12CC[C@@H]3c4ccc(O)cc4CC[C@H]3[C@@H]1CC[C@@H]2O,inactive,
COC(=O)c1ccc(C(=O)OC)cc1,,37 µM (active)
CCCCOCCOCCO,inactive,
O=C(c1ccc(OCCN2CCCCC2)cc1)c1c(-c2ccc(O)cc2)sc2cc(O)ccc12,inactive,
C#C[C@]1(O)CC[C@H]2[C@@H]3CCc4cc(O)ccc4[C@H]3CC[C@@]21C,inactive,

# Test system: not listed separately
# Assay: Tanguay_ZF_120hpf_AXIS_legacy: (Legacy) Oregon State University Tanguay Lab 120 Hour Post-fertilization zebrafish Assay for Body Axis Malformation (AID 2283635);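 as to AC50: potency for an increased fraction of larvae scored with body axis malformation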
# Procedure, shortened: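 Chorion is removed with pronase at 4 hpf, then single 6 hpf embryos are dosed (final DMSO 0.64%) and held statically at 28C in sealed, foil-covered plates. At 120 hpf body axis malformation is recorded as present or absent.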
SMILES,outcome,AC50
C=C(C)C(N)=O,inactive,
CC/C(=C(\c1ccccc1)c1ccc(OCCN(C)C)cc1)c1ccccc1,inactive,
COC(=O)c1ccc(C(=O)OC)cc1,,21.1 µM (active)
CCCCOCCOCCO,inactive,
O=C(c1ccc(OCCN2CCCCC2)cc1)c1c(-c2ccc(O)cc2)sc2cc(O)ccc12,inactive,

# Test system: not listed separately
# Assay: Tanguay_ZF_120hpf_EYE_legacy: (Legacy) Oregon State University Tanguay Lab 120 Hour Post-fertilization zebrafish Assay for Eye Malformation (AID 2283636);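 also: binary presence or absence of eye malformation scored by brightfield in 120 hpf larvae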
# Procedure, shortened: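 5D wild-type embryos, pronase-dechorionated at 4 hpf; static exposure 6–120 hpf, 28C, dark; DMSO 0.64% final; 5uM trimethyltin chloride positive control. Binary eye-defect scoring at 120 hpf; dead embryos not scored.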
SMILES,outcome,AC50
C=C(C)C(N)=O,inactive,
C[C@]12CC[C@@H]3c4ccc(O)cc4CC[C@H]3[C@@H]1CC[C@@H]2O,inactive,
COC(=O)c1ccc(C(=O)OC)cc1,,34 µM (active)
CCCCOCCOCCO,inactive,
O=C(c1ccc(OCCN2CCCCC2)cc1)c1c(-c2ccc(O)cc2)sc2cc(O)ccc12,inactive,
C#C[C@]1(O)CC[C@H]2[C@@H]3CCc4cc(O)ccc4[C@H]3CC[C@@]21C,inactive,

# Test system: not listed separately
# Assay: Tanguay_ZF_120hpf_SNOU_legacy: (Legacy) Oregon State University Tanguay Lab 120 Hour Post-fertilization zebrafish Assay for Snout Malformation (AID 2283637)
# Method: (§1) Tanguay_ZF_120hpf_legacy is a whole embryo, multiplexed endpoint assay using zebrafish larvae exposed for 120 hours post fertilization on a 96-well plate.Tanguay_ZF_120hpf_SNOU_legacy is one of one assay component(s) measured or calculated from the Tanguay_ZF_120hpf_legacy assay. It is designed to make measurements of zebrafish development as detected with brightfield microscopy of developing zebrafish embryos.Data from the assay component Tanguay_ZF_120hpf_SNOU_legacy was analyzed into 1 assay endpoints. This assay endpoint, Tanguay_ZF_120hpf_SNOU_legacy, was analyzed in the positive analysis fitting direction relative to DMSO as the negative control and baseline of activity. Using a type of morphology reporter, gain-of-signal activity can be used to understand changes in developmentals as they relate to the whole embryo. To generalize the intended target to other relatable targets, this assay endpoint is annotated to the zebrafish development intended target family, where the subfamily is embryonic snout morphogenesis.
# (§2) Zebrafish husbandry: Tropical 5D wild-type adult zebrafish were housed in at an approximate density of 1000 per 100 gallon tank at the Sinnhuber Aquatic Research Laboratory, Oregon State University, Corvallis, OR. Each tank was kept at standard laboratory conditions of 28C on a 14-h light/10-h dark photoperiod in fish water consisting of reverse osmosis water supplemented with a commercially available salt (Instant Ocean). Spawning funnels were placed into the tanks the night prior, and embryos were collected and staged. To increase bioavailability, the chorion was enzymatically removed using pronase (63.6mg/ml, >/= 3.5U/mg, Sigma-Aldrich: P5147) at 4 hours post fertilization (hpf) using a custom automated dechorionator.Chemical exposures: Six hpf dechorionated embryos were placed 1 embryo per well in a 96-well plate prefilled with 90 ul of EM using automated embryo placement systems (AEPS). Ten microliters of each row of dilution plate 2 was added to 2 exposure plates. The final DMSO concentration used was 0.64% (vol/vol). Thirty-two embryos were also exposed to 5uM trimethyltin chloride (positive control). Plates were sealed to prevent evaporation and foil covered to reduce light exposure and kept in a 28C incubator. Embryos were statically exposed until 120 hpf. At 24 hpf, embryos were assessed for photomotor response using a custom photomotor response analysis tool (PRAT) and for developmental toxicity endpoints (MO24: mortality at 24 hpf, DP: developmental progression, SM: spontaneous movement, and NC: notochord distortion). At 120 hpf, locomotor activity was measured using Viewpoint Zebralab and assessed for 18 endpoints. Zebrafish acquisition and analysis program (ZAAP), a custom program designed to inventory, acquire, and manage zebrafish data, was used to collect developmental endpoints as either present or absent (i.e., binary responses were recorded). If mortality occurred for an embryo (at either 24 or 120 hpf), the non-mortality endpoints were not measured.
SMILES,outcome,AC50
CC/C(=C(\c1ccccc1)c1ccc(OCCN(C)C)cc1)c1ccccc1,inactive,
C[C@]12CC[C@@H]3c4ccc(O)cc4CC[C@H]3[C@@H]1CC[C@@H]2O,inactive,
COC(=O)c1ccc(C(=O)OC)cc1,,30.2 µM (active)
CCCCOCCOCCO,inactive,
O=C(c1ccc(OCCN2CCCCC2)cc1)c1c(-c2ccc(O)cc2)sc2cc(O)ccc12,inactive,
C#C[C@]1(O)CC[C@H]2[C@@H]3CCc4cc(O)ccc4[C@H]3CC[C@@]21C,inactive,

# Test system: not listed separately
# Assay: Tanguay_ZF_120hpf_JAW_legacy: (Legacy) Oregon State University Tanguay Lab 120 Hour Post-fertilization zebrafish Assay for Jaw Malformation (AID 2283638);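 as to AC50: active means more embryos with jaw malformation than DMSO controls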
# Procedure, shortened: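 Steps: dechorionate 4 hpf embryos (pronase); plate 1/well at 6 hpf; add test chemical, 0.64% DMSO final; seal, cover, hold at 28C statically to 120 hpf; score jaw defect presence/absence microscopically. Dead embryos not scored.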
SMILES,outcome,AC50
C=C(C)C(N)=O,inactive,
C[C@]12CC[C@@H]3c4ccc(O)cc4CC[C@H]3[C@@H]1CC[C@@H]2O,inactive,
COC(=O)c1ccc(C(=O)OC)cc1,,32.7 µM (active)
CCCCOCCOCCO,inactive,
C#C[C@]1(O)CC[C@H]2[C@@H]3CCc4cc(O)ccc4[C@H]3CC[C@@]21C,inactive,

# Test system: not listed separately
# Assay: Tanguay_ZF_120hpf_OTIC_legacy: (Legacy) Oregon State University Tanguay Lab 120 Hour Post-fertilization zebrafish Assay for Otic Vesicle Malformation (AID 2283639)
# Method: as §1, with “plate.Tanguay_ZF_120hpf_OTIC_legacy” for “plate.Tanguay_ZF_120hpf_SNOU_legacy”, “Tanguay_ZF_120hpf_OTIC_legacy” for “Tanguay_ZF_120hpf_SNOU_legacy”, “Tanguay_ZF_120hpf_OTIC_legacy,” for “Tanguay_ZF_120hpf_SNOU_legacy,”, “otic vesicle” for “embryonic snout”
# as §2, with “To increase bioavailability, the chorion was enzymatically removed using pronase (63.6mg/ml, >/= 3.5U/mg, Sigma-Aldrich: P5147) at 4 hours post fertilization (hpf) using a custom automated dechorionator.Chemical exposures: Six hpf dechorionated embryos were placed 1 embryo per well in a 96-well plate prefilled with 90 ul of EM using automated embryo placement systems (AEPS).” left out
row,SMILES,outcome
1,C=C(C)C(N)=O,inactive
2,CC/C(=C(\c1ccccc1)c1ccc(OCCN(C)C)cc1)c1ccccc1,inactive
3,COC(=O)c1ccc(C(=O)OC)cc1,inactive
4,CCCCOCCOCCO,inactive
5,C#C[C@]1(O)CC[C@H]2[C@@H]3CCc4cc(O)ccc4[C@H]3CC[C@@]21C,inactive

# Test system: not listed separately
# Assay: Tanguay_ZF_120hpf_PE_legacy: (Legacy) Oregon State University Tanguay Lab 120 Hour Post-fertilization zebrafish Assay for Pericardial Edema (AID 2283640);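 as to AC50: potency for increased incidence of pericardial edema versus DMSO baseline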
# Procedure, shortened: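 Embryos from wild-type 5D adults were staged, then dosed in 0.64% DMSO. They were kept sealed in the dark at 28C until 120 hpf. Pericardial edema was then recorded as present or absent.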
SMILES,outcome,AC50
C=C(C)C(N)=O,inactive,
CC/C(=C(\c1ccccc1)c1ccc(OCCN(C)C)cc1)c1ccccc1,inactive,
C[C@]12CC[C@@H]3c4ccc(O)cc4CC[C@H]3[C@@H]1CC[C@@H]2O,inactive,
COC(=O)c1ccc(C(=O)OC)cc1,,28.9 µM (active)
CCCCOCCOCCO,inactive,
O=C(c1ccc(OCCN2CCCCC2)cc1)c1c(-c2ccc(O)cc2)sc2cc(O)ccc12,inactive,
C#C[C@]1(O)CC[C@H]2[C@@H]3CCc4cc(O)ccc4[C@H]3CC[C@@]21C,inactive,
